In PubChem BioAssay (Tox21):
Results filed as inconclusive are left out. Activity calls are given as the source filed them. Calls come from the whole dose curve; as a rule, active = well fitted cell-killing curve with a large enough effect in the repeat runs; inconclusive = weak or mixed curves; inactive = flat fitted curve, though single readings scatter.

Test: qHTS RealTime-Glo MT Cell Viability Assay in HepG2 cells - 8 hour (AID 1224873); note: nearly all actives have a fitted effect of over 55% in size
Conditions: RealTime-Glo luminescence; series mostly up to 76.8 µM; viability change, negative = cytotoxic: at the top concentration
Description: National Center for Advancing Translational Sciences [NCATS]
NIH Chemical Genomics Center [NCGC]
U.S. Environmental Protection Agency [EPA]
National Institutes of Environmental Health Sciences [NIEHS]
National Toxicology Program [NTP]
U.S. Food and Drug Administration [FDA]
Measure of cell viability is critical in the cell-base assay. Analysis of cell viability is necessary for the characterization of cell responses to cytotoxic drugs and environmental stress. A RealTime-Glo MT Cell Viability Assay to monitor cell viability in real time of continues cell culture during 40 hours of compound treatment was used to screen Tox21 10K library compounds in HepG2 cells. The RealTime-Glo MT Cell Viability Assay is a nonlytic, homogeneous, bioluminescent method to measure cell viability in real time using a simple, plate-based method. The assay involves adding NanoLuc luciferase and a cell-permeant prosubstrate to cells in culture. Viable cells reduce the proprietary prosubstrate to generate a substrate for NanoLuc luciferase. This substrate diffuses from cells into the surrounding culture medium, where it is rapidly used by the NanoLuc Enzyme to produce a luminescent signal. The signal correlates with the number of viable cells, making the assay well suited for cytotoxicity studies.
Tox21 Assay Protocol Summary:
The mixture of HepG2 cell suspension and reagents were dispensed at 600cells/6 ul/well in 1536-well tissue culture treated black solid bottom plates using a Multidrop dispenser. After the assay plates were incubated at a 37 C/5% CO2 incubator for 5 hours, 23 nL of compounds dissolved in DMSO, positive and negative controls was transferred to the assay plate by a pintool work station. The plates were incubated at 37 C for 40 hours. The luminescence intensity were measured at 0h, 8h, 16h, 24h, 32h and 40h time points using ViewLux plate reader during compound treatment.
% is set by controls: 0 for no effect and ±100 for the full control effect.

| Structure (SMILES) | viability change, negative = cytotoxic |
| --- | --- |
| CCCC(=O)CC | -2.98% (inactive) |
| C[C@@H]1CC[C@@]2(OC1)O[C@H]1C[C@H]3[C@@H]4CC[C@H]5C[C@@H](O)CC[C@]5(C)[C@H]4CC(=O)[C@]3(C)[C@H]1[C@@H]2C | 1.5% [at 6.97 µM] (inactive) |
| CCCCNCC | 1.79% (inactive) |
| CC(C)(Sc1cc(C(C)(C)C)c(O)c(C(C)(C)C)c1)Sc1cc(C(C)(C)C)c(O)c(C(C)(C)C)c1 | -12.4% [at 35.3 µM] (inactive) |
| CCCCC(CC)CCC(CC(C)C)OS(=O)(=O)O (stereo not given) | 1.34% (inactive) |
| CC(C)(C)OC=O | 0.595% (inactive) |
| CN(C)CCC[C@@]1(c2ccc(F)cc2)OCc2cc(C#N)ccc21 | 8.23% [at 35.3 µM] (inactive) |
| CCO/C=C1\N=C(c2ccccc2)OC1=O | 4.46% (inactive) |
| CC(=O)c1c(C)cc(C(C)(C)C)cc1C | -14.9% (inactive) |
| CCOc1ccccc1OCCN[C@H](C)Cc1ccc(OC)c(S(N)(=O)=O)c1 | -0.561% [at 35.3 µM] (inactive) |
| CC(=O)SC[C@@H](C)C(=O)N1CCC[C@H]1C(=O)N[C@@H](Cc1ccccc1)C(=O)O | 5.25% [at 35.3 µM] (inactive) |
| C=CCOC(=O)CCCCCCCC | 1.85% (inactive) |
| CC(CC(=O)Cl)CC(C)(C)C (stereo not given) | -4.79% (inactive) |
| CCN1CCN(C(=O)N[C@@H](C(=O)N[C@@H]2C(=O)N3C(C(=O)O)=C(CSc4nnnn4C)CS[C@H]23)c2ccc(O)cc2)C(=O)C1=O | 1.21% [at 35.3 µM] (inactive) |
| O=C(OOC(=O)c1ccccc1)c1ccccc1 | 1.82% [at 35.3 µM] (inactive) |
| CCCOc1ccc(C(=O)OCCN(CC)CC)cc1N | 5.55% [at 35.3 µM] (inactive) |
| Clc1cc(Cl)c(Cl)c(Cl)c1Cl | 1.64% (inactive) |
| C=CC(=O)OCCOCCOCC | -13.7% (inactive) |
| CC(=O)OC1CCC(C(C)(C)C)CC1 (stereo not given) | 1.17% (inactive) |
| CCCCCCCCCCCCCCBr | 0.706% (inactive) |

| Structure (SMILES) | viability change, negative = cytotoxic |
| --- | --- |
| CCCCc1ccc(Cl)cc1 | 1.31% (inactive) |
| CCCCCCCC(=O)N(C)C | 2.57% (inactive) |
| CC(=O)OCC(=O)[C@@]1(O)CC[C@H]2[C@@H]3CCC4=CC(=O)C=C[C@]4(C)[C@H]3[C@@H](O)C[C@@]21C | -0.708% [at 35.3 µM] (inactive) |
| CCCCCCCCCCCC(C)=O | 1.06% (inactive) |
| O=S(=O)(O)CC(O)CCl (stereo not given) | 1.11% (inactive) |
| CCN(CC)CC(=O)Oc1ccc(NC(C)=O)cc1 | 2.42% [at 35.3 µM] (inactive) |
| O=C(O)COc1ccc2ccccc2c1 | 4.93% (inactive) |
| CC(C)C(C)C | 0.227% (inactive) |
| CC(=O)SCC(CC(=O)c1ccc(C)cc1)C(=O)O (stereo not given) | 7.06% [at 35.3 µM] (inactive) |
| O=C[C@@H](O)[C@H](O)[C@H](O)CO | 2.76% (inactive) |
| COc1cc(NS(=O)(=O)c2ccc(N)cc2)ncn1 | 3.12% [at 35.3 µM] (inactive) |
| CCCCCCCCS(=O)(=O)O | 0.39% (inactive) |
| CCC(C)c1nccnc1OC (stereo not given) | -6.55% (inactive) |
| COC(C)(C)CC(C)=O | 2.46% (inactive) |
| CCCCCCC(O)CO (stereo not given) | 2.38% (inactive) |
| CCc1ncc(C)[nH]1 | 2.44% (inactive) |
| CC(=O)c1ccc(O)c(C(N)=O)c1 | -2.73% [at 35.3 µM] (inactive) |
| CCOC(=O)[C@H](CCc1ccccc1)N[C@H]1CS[C@H](c2cccs2)CN(CC(=O)O)C1=O | -1.23% [at 35.3 µM] (inactive) |
| CC(=O)OC/C=C(/C)CCC=C(C)C | 2.99% (inactive) |
| N=C(N)N | 0.294% [at 35.3 µM] (inactive) |
